# PubChem BioAssay (EPA / NIEHS)
# Activity calls are given as the source filed them. Rule for the calls: active = hit-call score of the fitted dose curve at least 0.9, where 1 is the maximum; inactive = score below 0.9.
# Experiments:
# [1] = target: CCAAT/enhancer-binding protein beta (Homo sapiens) (UniProt P17676); assay: ATG_C_EBP_CIS: Attagene CIS-FACTORIAL HepG2 Assay for human CCAAT/Enhancer Binding Protein (C/EBP) beta (AID 2282927); conditions: HepG2 Attagene cis-factorial transcription factor reporter; actives raise or lower the signal
# Outline: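 Changes in reporter mRNA, rather than exogenous chimeric receptor activity, reflect native C/EBP signalling in transfected HepG2 cells dosed for 24 h; transcripts are detected by RT-PCR and capillary electrophoresis.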
# [2] = ATG_CMV_CIS: Attagene CIS-FACTORIAL HepG2 Assay for human CMV (Internal Marker) (AID 2282928); conditions: HepG2 CMV promoter reporter, transcription factor profiling; actives raise or lower the signal;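 note: endpoint acts as a background internal control marker rather than a target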
# Outline: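 Readout: fluorescent reporter cDNA fragments separated by capillary electrophoresis after RT-PCR and HpaI cut. Cells: HepG2 carrying transfected cis-promoter reporter constructs, dosed 24 h. Endpoint serves as background internal-marker control, fit bidirectionally versus DMSO.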
# [3] = ATG_DR4_LXR_CIS: Attagene CIS-FACTORIAL HepG2 Assay for human Liver X Receptor (LXR), DR4 submotif (AID 2282929); conditions: HepG2 Attagene DR4 cis-reporter, mRNA transcription; actives raise or lower the signal
# Outline: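 DR4 cis-reporter in HepG2, 24 h exposure. Detection: RT-PCR, 6-FAM labelling, CE fragment analysis. Endpoint fitted bidirectionally, DMSO = baseline.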
# [4] = target: Aryl hydrocarbon receptor (Homo sapiens) (UniProt P35869); assay: ATG_Ahr_CIS: Attagene CIS-FACTORIAL HepG2 Assay for human Aryl Hydrocarbon Receptor (Ahr) (AID 2282930); conditions: HepG2 AhR cis-factorial reporter transcription; actives raise or lower the signal
# Outline: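 HepG2, transient MRTU (cis) transfection, 24 h exposure. RNA → cDNA → PCR → 6-FAM primer extension → HpaI 2 h 37 C → CE. Fit: bidirectional, DMSO baseline.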
# [5] = ATG_AP_1_CIS: Attagene CIS-FACTORIAL HepG2 Assay for human Activator Protein 1 (AP-1) (AID 2282931); conditions: HepG2 Attagene cis-factorial AP-1 reporter mRNA; actives raise or lower the signal
# Outline: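 Cis-regulated reporter units transiently expressed in HepG2 report endogenous transcription-factor activity. Signal: reporter mRNA at 24 h, via RT-PCR and fluorescent capillary electrophoresis. Endpoint derived by bidirectional fitting, DMSO as negative control.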
# [6] = ATG_AP_2_CIS: Attagene CIS-FACTORIAL HepG2 Assay for human Activator Protein 2 (AP-2) (AID 2282932); conditions: HepG2 AP-2 cis-reporter, Attagene transcription factor profiling; actives raise or lower the signal
# Outline: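 Endogenous transcription factor activity is reported through transfected multiplex reporter constructs in HepG2, after 24 h of compound exposure. Transcripts were quantified by RT-PCR and capillary electrophoresis of fluorescent fragments. Bidirectional fit against DMSO.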
# [7] = ATG_BRE_CIS: Attagene CIS-FACTORIAL HepG2 Assay for human Bone Morphogenetic Protein (BMP) Response Element (BRE) (AID 2282933); conditions: HepG2 BMP response element reporter, Attagene transcription factor profiling; actives raise or lower the signal
# Outline: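 HepG2 cells transiently transfected with CIS reporter units (endogenous TF activity, BMP response element), dosed 24 h. Reporter mRNA quantified by RT-PCR, fluorescent labelling and capillary electrophoresis; bidirectional fit vs DMSO baseline.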
# [8] = ATG_CRE_CIS: Attagene CIS-FACTORIAL HepG2 Assay for human cAMP Responsive Element (CRE) binding protein 3 (AID 2282926); conditions: HepG2 CRE cis-reporter, Attagene multiplexed mRNA; actives raise or lower the signal
# Outline: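 Assay format: transient reporter transfection of HepG2, 24 h treatment, total RNA isolation with DNase I step. Reporter abundance read by fluorescence after PCR and capillary separation; DMSO-normalised gain or loss fitting.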
# [9] = target: Retinoic acid receptor alpha (Homo sapiens) (UniProt P10276); assay: ATG_DR5_RAR_CIS: Attagene CIS-FACTORIAL HepG2 Assay for human Retinoic Acid Receptor Alpha (RARE), DR5 submotif (AID 2282934); conditions: HepG2 Attagene cis-factorial RARE DR5 reporter, mRNA; actives raise or lower the signal;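 for AC50: reporter responds to endogenous RAR alpha beta and gamma in HepG2 not RARA alone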
# Outline: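 HepG2, transient cis-reporter transfection, 24 h exposure. mRNA readout: RT-PCR, FAM label, HpaI cut, capillary electrophoresis. DMSO baseline, gain/loss fitting.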
# Sequence of CCAAT/enhancer-binding protein beta (Homo sapiens) (P17676 whole entry, looked up): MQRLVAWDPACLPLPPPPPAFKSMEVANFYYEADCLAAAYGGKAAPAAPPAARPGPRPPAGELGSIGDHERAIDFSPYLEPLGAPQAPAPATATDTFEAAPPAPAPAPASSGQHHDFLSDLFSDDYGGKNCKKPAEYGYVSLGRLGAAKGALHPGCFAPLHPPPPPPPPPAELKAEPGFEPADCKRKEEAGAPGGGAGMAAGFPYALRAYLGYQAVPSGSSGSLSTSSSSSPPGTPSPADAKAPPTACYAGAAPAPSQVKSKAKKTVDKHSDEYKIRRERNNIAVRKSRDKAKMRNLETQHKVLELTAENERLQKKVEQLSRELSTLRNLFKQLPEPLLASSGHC
# Sequence of Retinoic acid receptor alpha (Homo sapiens) (P10276 whole entry, looked up): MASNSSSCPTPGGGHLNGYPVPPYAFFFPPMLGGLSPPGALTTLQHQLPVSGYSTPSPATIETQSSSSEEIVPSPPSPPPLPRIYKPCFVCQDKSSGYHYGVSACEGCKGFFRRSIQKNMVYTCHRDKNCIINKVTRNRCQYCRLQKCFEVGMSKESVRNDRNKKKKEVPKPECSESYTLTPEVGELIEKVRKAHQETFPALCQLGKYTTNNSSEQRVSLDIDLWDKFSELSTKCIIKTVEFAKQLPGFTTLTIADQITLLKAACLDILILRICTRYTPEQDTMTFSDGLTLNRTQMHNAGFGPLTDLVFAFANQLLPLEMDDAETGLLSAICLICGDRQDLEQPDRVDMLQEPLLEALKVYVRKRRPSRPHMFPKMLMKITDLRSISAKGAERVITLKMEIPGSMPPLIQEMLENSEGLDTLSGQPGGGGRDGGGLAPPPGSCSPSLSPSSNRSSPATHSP
# Sequence of Aryl hydrocarbon receptor (Homo sapiens) (P35869 whole entry, looked up): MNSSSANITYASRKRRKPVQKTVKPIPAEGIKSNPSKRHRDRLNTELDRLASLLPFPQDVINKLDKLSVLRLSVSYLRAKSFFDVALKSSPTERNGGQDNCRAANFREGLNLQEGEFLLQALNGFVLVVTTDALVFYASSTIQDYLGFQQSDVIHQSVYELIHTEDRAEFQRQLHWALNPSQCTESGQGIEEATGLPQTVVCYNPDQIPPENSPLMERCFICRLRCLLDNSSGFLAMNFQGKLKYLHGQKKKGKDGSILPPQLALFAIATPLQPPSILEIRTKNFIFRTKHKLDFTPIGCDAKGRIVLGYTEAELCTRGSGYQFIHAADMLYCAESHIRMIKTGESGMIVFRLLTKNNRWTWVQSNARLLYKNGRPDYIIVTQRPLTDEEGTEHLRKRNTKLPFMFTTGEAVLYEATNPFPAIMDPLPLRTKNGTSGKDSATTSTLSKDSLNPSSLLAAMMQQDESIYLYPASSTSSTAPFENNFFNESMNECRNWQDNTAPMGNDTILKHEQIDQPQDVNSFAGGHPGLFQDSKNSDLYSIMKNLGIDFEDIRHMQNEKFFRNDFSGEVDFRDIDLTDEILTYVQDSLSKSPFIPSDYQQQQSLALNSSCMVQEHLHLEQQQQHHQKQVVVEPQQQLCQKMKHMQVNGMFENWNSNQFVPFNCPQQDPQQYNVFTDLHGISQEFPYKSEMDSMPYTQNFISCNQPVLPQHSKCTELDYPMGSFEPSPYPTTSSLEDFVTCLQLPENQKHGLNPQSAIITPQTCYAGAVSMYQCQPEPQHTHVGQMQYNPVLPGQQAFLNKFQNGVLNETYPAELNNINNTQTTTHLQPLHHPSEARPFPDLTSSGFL
compound,measurement,setting,value
CCOC(=O)CC(C)C,outcome,[1],inactive
same,outcome,[2],inactive
same,outcome,[3],inactive
same,outcome,[4],inactive
same,outcome,[5],inactive
same,outcome,[6],inactive
same,outcome,[7],inactive
CC(C)Cc1ccc(C(C)C(=O)O)cc1 (stereo unspecified),outcome,[8],inactive
same,outcome,[2],inactive
same,outcome,[3],inactive
same,outcome,[4],inactive
same,outcome,[5],inactive
same,outcome,[6],inactive
same,outcome,[7],inactive
same,outcome,[9],inactive
CC(=N[Si](C)(C)C)O[Si](C)(C)C,outcome,[1],inactive
same,outcome,[2],inactive
same,outcome,[3],inactive
same,outcome,[4],inactive
same,outcome,[5],inactive
same,outcome,[6],inactive
same,outcome,[7],inactive
O=C1OC2(c3ccc(O)cc3Oc3cc(O)ccc32)c2ccccc21,outcome,[8],inactive
same,outcome,[2],inactive
same,outcome,[3],inactive
same,outcome,[6],inactive
same,outcome,[7],inactive
CCCOC(=O)CC,outcome,[8],inactive
same,outcome,[2],inactive
same,outcome,[3],inactive
same,outcome,[4],inactive
same,outcome,[6],inactive
same,outcome,[7],inactive
Cc1cc(O)c2c(c1)C(=O)c1cc(O)cc(O)c1C2=O,AC50,[8],8.7 µM (active)
same,outcome,[2],inactive
same,AC50,[3],44.8 µM (active)
same,AC50,[4],25.3 µM (active)
same,outcome,[5],inactive
same,outcome,[6],inactive
same,AC50,[7],9.2 µM (active)
same,AC50,[9],17.6 µM (active)
CC(=O)c1ccc(O)cc1,outcome,[8],inactive
same,outcome,[2],inactive
same,outcome,[3],inactive
same,outcome,[4],inactive
same,outcome,[6],inactive
same,outcome,[7],inactive
OCC=Cc1ccccc1,outcome,[1],inactive
same,outcome,[2],inactive
same,outcome,[3],inactive
same,AC50,[4],50.1 µM (active)
same,outcome,[5],inactive
same,outcome,[6],inactive
same,outcome,[7],inactive
C=CC(=O)OCCCCCC,outcome,[1],inactive
same,outcome,[2],inactive
same,outcome,[3],inactive
same,outcome,[4],inactive
same,outcome,[5],inactive
same,outcome,[6],inactive
same,outcome,[7],inactive
CCCC(O)C(CC)CO (stereo unspecified),outcome,[8],inactive
same,outcome,[2],inactive
same,outcome,[3],inactive
same,outcome,[4],inactive
same,outcome,[5],inactive
same,outcome,[6],inactive
same,outcome,[7],inactive
NC(=O)NC(N)=O,outcome,[8],inactive
same,outcome,[2],inactive
same,outcome,[3],inactive
same,outcome,[5],inactive
same,outcome,[6],inactive
same,outcome,[7],inactive
same,outcome,[9],inactive
CN(C)C(=O)Nc1ccccc1,outcome,[8],inactive
same,outcome,[2],inactive
same,outcome,[3],inactive
same,outcome,[4],inactive
same,outcome,[6],inactive
same,outcome,[7],inactive
same,outcome,[9],inactive
Cc1cc(O)c(C)c(C)c1O,outcome,[8],inactive
same,outcome,[3],inactive
same,AC50,[4],17.8 µM (active)
same,outcome,[5],inactive
same,outcome,[6],inactive
same,AC50,[7],52.8 µM (active)
CC(C)C(=O)OCC=Cc1ccccc1,outcome,[8],inactive
same,outcome,[2],inactive
same,outcome,[3],inactive
same,outcome,[4],inactive
same,outcome,[6],inactive
same,outcome,[7],inactive
CCCCCCC(C)O (stereo unspecified),outcome,[1],inactive
same,outcome,[2],inactive
same,outcome,[3],inactive
same,outcome,[4],inactive
same,outcome,[5],inactive
same,outcome,[6],inactive
same,outcome,[7],inactive
CC(C)OB(OC(C)C)OC(C)C,outcome,[8],inactive
same,outcome,[3],inactive
same,outcome,[5],inactive
same,outcome,[6],inactive
CCCCCC1C(=O)CCC1CC(=O)OC (stereo unspecified),outcome,[8],inactive
same,outcome,[3],inactive
same,outcome,[4],inactive
same,outcome,[5],inactive
same,outcome,[6],inactive
same,outcome,[7],inactive
same,outcome,[9],inactive
Cc1cc(N)n(-c2ccccc2)n1,outcome,[8],inactive
same,outcome,[2],inactive
same,outcome,[3],inactive
same,outcome,[5],inactive
same,outcome,[6],inactive
same,outcome,[9],inactive
OCCN1CCOCC1,outcome,[8],inactive
same,outcome,[2],inactive
same,outcome,[3],inactive
same,outcome,[4],inactive
same,outcome,[6],inactive
same,outcome,[7],inactive
same,outcome,[9],inactive
CC(C)(O)CCc1ccccc1,outcome,[8],inactive
same,outcome,[2],inactive
same,outcome,[3],inactive
same,outcome,[5],inactive
same,outcome,[6],inactive
same,outcome,[7],inactive
same,outcome,[9],inactive
C=COCC1CCC(COC=C)CC1 (stereo unspecified),outcome,[8],inactive
same,outcome,[2],inactive
same,outcome,[3],inactive
same,outcome,[4],inactive
same,outcome,[6],inactive
same,outcome,[7],inactive
CCCCCCCCCOS(=O)(=O)O,outcome,[1],inactive
same,outcome,[2],inactive
same,AC50,[3],78.7 µM (active)
same,outcome,[4],inactive
same,outcome,[5],inactive
same,outcome,[6],inactive
same,outcome,[7],inactive
CCC(C)(C)C1CCC(=O)CC1,outcome,[8],inactive
same,outcome,[2],inactive
same,outcome,[3],inactive
same,outcome,[4],inactive
same,outcome,[5],inactive
same,outcome,[6],inactive
same,outcome,[7],inactive
same,outcome,[9],inactive
NC(=O)c1c(Cl)cccc1Cl,outcome,[8],inactive
same,outcome,[3],inactive
same,AC50,[4],55.4 µM (active)
same,outcome,[5],inactive
same,outcome,[6],inactive
same,outcome,[7],inactive
CCCCCCOc1ccc(O)cc1,outcome,[8],inactive
same,AC50,[2],33.4 µM (active)
same,AC50,[3],44.1 µM (active)
same,outcome,[4],inactive
same,outcome,[5],inactive
same,outcome,[6],inactive
same,outcome,[7],inactive
same,outcome,[9],inactive
C=CC(C)(CCC=C(C)C)OC(=O)CC (stereo unspecified),outcome,[8],inactive
same,outcome,[2],inactive
same,outcome,[3],inactive
same,outcome,[5],inactive
same,outcome,[6],inactive
same,outcome,[7],inactive
CCOC(=O)CCCCCCCCC(=O)OCC,outcome,[8],inactive
same,outcome,[3],inactive
same,outcome,[5],inactive
same,outcome,[6],inactive
same,outcome,[9],inactive
CC(=O)C1=C(C)[C@@H]2C[C@@]3(C1)[C@H](C)CC[C@H]3C2(C)C,AC50,[8],76.3 µM (active)
same,AC50,[2],68.8 µM (active)
same,AC50,[3],58.8 µM (active)
same,AC50,[4],55.3 µM (active)
same,AC50,[5],76.9 µM (active)
same,outcome,[6],inactive
same,outcome,[7],inactive
CCC(C)(C)c1cc(O)c(C(C)(C)CC)cc1O,AC50,[1],19.8 µM (active)
same,AC50,[2],54.3 µM (active)
same,AC50,[3],26.7 µM (active)
same,outcome,[5],inactive
same,outcome,[6],inactive
same,outcome,[7],inactive
CC(C)N1C(=O)c2ccccc2C1=O,outcome,[1],inactive
same,outcome,[2],inactive
same,outcome,[3],inactive
same,outcome,[4],inactive
same,outcome,[5],inactive
same,outcome,[6],inactive
same,outcome,[7],inactive
C/C=C(\C)C(=O)OC/C=C(\C)CCC=C(C)C,outcome,[1],inactive
same,outcome,[2],inactive
same,outcome,[3],inactive
same,outcome,[4],inactive
same,outcome,[5],inactive
same,outcome,[6],inactive
same,outcome,[7],inactive
same,outcome,[9],inactive
